The list is not random: actives were taken first. Their share in the collection is about 3.4%.
GoLoco inh red = RGS12 GoLoco-Gai1 interaction inhibition. P63096. Gai1:RGS12 GoLoco peptide FP, rhodamine, 10 min. Potency, µM (highest dose often 61.6 µM), for the others: at the highest dose activity, negative = inhibition, hits mostly inhibitors. hit rate 0.44% among 230,000. AID 880; active = well fitted inhibition curve with a large enough effect, not every such curve was filed as active; inactive = no such curve, though single readings can be large or run the other way; note: nearly all actives have a fitted effect of over 30% in size
Target sequence (P63096 whole entry, looked up): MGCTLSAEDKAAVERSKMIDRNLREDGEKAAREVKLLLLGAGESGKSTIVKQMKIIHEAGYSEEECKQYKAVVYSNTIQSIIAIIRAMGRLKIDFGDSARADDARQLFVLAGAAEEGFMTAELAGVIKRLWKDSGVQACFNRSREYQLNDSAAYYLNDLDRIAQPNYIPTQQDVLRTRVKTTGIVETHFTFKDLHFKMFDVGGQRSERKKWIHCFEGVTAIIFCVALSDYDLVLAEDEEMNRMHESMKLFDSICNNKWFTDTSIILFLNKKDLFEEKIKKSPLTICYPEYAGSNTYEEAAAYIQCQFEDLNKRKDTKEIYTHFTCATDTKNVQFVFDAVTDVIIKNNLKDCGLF
Tau ThT inhib = tau fibrillization inhibition (ThT binding); AID 1460; recombinant tau K18 P301L, heparin-induced fibrillization, ThT fluorescence; Potency, µM (top dose mostly 57.4 µM), without a hit: top-dose activity, negative = inhibition, usual class: inhibitors; hit rate 2.1% among 270,000; P10636; note: nearly all actives have a fitted effect of over 55% in size
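Using a mix of unlabeled (15 uM) and Alexa 594-labeled (0.24 uM) tau K18 P301L, heparin-triggered fibrillization over 6 hr at 37 C was scored by ThT fluorescence.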
JMJD2E inh = blocks human JMJD2E demethylase activity | JMJD2E catalytic domain, FDH-coupled NADH fluorescence (FDH is formaldehyde dehydrogenase) | Potency, µM (titrated, usually from 57.1 µM), inactives show top-dose activity change, negative = inhibition, most hits filed as inhibitors | hit rate 1.6% among 230,000 | AID 2147; active = well fitted inhibition curve with a large enough effect, not every such curve was filed as active; inconclusive = small, poorly fitted or top-dose-only effect, or another doubt; inactive = no such curve, though single readings can be large or run the other way;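 note: 0% = wells with enzyme and -100% = buffer wells without enzyme; nearly all actives have a fitted effect of over 50% in size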
Target sequence (B2RXH2 1-337 limits assumed): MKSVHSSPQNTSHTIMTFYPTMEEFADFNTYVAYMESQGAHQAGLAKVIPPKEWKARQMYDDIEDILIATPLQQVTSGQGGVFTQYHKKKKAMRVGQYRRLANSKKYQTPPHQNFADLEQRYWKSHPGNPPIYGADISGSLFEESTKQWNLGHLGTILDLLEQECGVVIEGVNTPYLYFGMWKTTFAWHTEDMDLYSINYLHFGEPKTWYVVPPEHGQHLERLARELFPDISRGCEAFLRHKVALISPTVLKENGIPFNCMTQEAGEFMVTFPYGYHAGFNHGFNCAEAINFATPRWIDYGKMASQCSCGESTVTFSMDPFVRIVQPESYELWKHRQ
Tau FP inhib = blocks human tau fibril formation measured by polarization | K18 P301L tau heparin fibrillization, Alexa594 FP, 6 h | hit rate 0.39% among 280,000 | Potency, µM (series often up to 57.7 µM), for the others: at the top dose activity, negative = inhibition, most hits filed as inhibitors | P10636; note: nearly all actives have a fitted effect of over 55% in size
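FP of Alexa 594-tau after heparin (20 uM) induction. Substrate: human K18 P301L, 15 uM unlabeled, 0.24 uM labeled. Buffer 100 mM sodium acetate pH 7. 6 hr, 37 C.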
Tau fluor counter = counter-screen for tau fibril formation inhibitors. tau K18 P301L (four-repeat tau fragment) Alexa594 fluorescence, heparin fibrillization. Potency, µM (top dose mostly 57.7 µM), for inactives: at the top dose activity change, negative = decrease. hit rate 0.93% among 280,000; note: nearly all actives have a fitted effect of over 55% in size
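Human K18 P301L tau (15 uM unlabeled plus 0.24 uM Alexa 594-labeled, final) in 100 mM sodium acetate pH 7 was mixed with compound and 20 uM heparin and incubated 6 hr at 37 C.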
* = called active by the depositor; ? = inconclusive; nt = no result given; [ ] = another dose, or the depositor's remark. Unless noted, calls come from the whole dose curve; as a rule, active = well fitted curve in the direction sought with a large enough effect; inconclusive = small, poorly fitted or top-dose-only effect, or another doubt; inactive = no such curve, though single readings can be large; an effect the other way counts as inactive or inconclusive. Unless noted, % is set by controls: 0 for no effect and ±100 for the full control effect; potency is the fitted concentration of half-maximal effect.

SMILES | GoLoco inh red | Tau ThT inhib | JMJD2E inh | Tau FP inhib | Tau fluor counter
CCCc1c(O)nc(SC2CC(=O)N(c3cc(OC)ccc3OC)C2=O)[nH]c1=O (stereo not drawn) | -5% | -4% | 1% | 3% | 3%
COc1ccc(-c2cc(C(=O)OCC(=O)Nc3ccc4c(c3)OCO4)c3ccccc3n2)cc1 | 5% | ? | ? | -13% | 8.9µM*[quencher]
CC(=O)N(\C=C/C=C/C=C1\Sc2ccccc2C1=O)c1ccccc1 | 254% | 6.3µM* | 14µM* | ? | ?
COCCN=c1scc(-c2ccc3c(c2)NC(=O)CO3)n1/N=C(\C)c1ccc(O)cc1 | 11% | 14µM* | -24% | ? | 14µM*[quencher]
O=C(CSc1nc2c(c(=O)[nH]1)CCCC2)Nc1ccccc1C(F)(F)F | nt | 7% | nt | -17% | -2%
CNC(=O)Cn1c(=O)c2cccn2c2ccc(F)cc21 | nt | 6% | nt | -12% | 1%
COc1ccc(C2=Nc3cccc4cccc(c34)N2)cc1 | -21% | 3% | -3% | -1% | 2%
CN1CCS/C1=C/C=C1/SC(=S)N(Cc2ccccc2)C1=O | -2% | 12% | -2% | 6% | 8%
COc1cc(/C=N/NC(=O)CSc2cc(C)c(Br)cc2C)ccc1O | -2% | ? | 6% | 1% | 25µM*[quencher]
N#CC(C#N)=Cc1ccc(NC(=O)c2ccc(Br)cc2)cc1 | 11% | ? | 20µM* | ? | -24%
Cc1ccc(-c2cc3c(n2-c2ccc(F)cc2)CC(C)(C)CC3=O)cc1 | nt | -8% | nt | 2% | -7%
CCN1C(=C2C(=O)c3ccccc3C2=O)C=Cc2ccccc21 | 8% | ? | -2% | -9% | -17%
COc1ccc(Nc2ccc3cc(S(=O)(=O)N4CCCC4)ccc3n2)cc1OC | nt | ? | nt | 11% | 11µM*[quencher]
c1ccc(Nc2c(-c3c[nH]c4ccccc34)nc3ccccn23)cc1 | nt | ? | nt | ? | 13µM*[quencher]
O=c1cc(-c2c(F)c(F)c(F)c(F)c2F)oc2ccccc12 | 13% | -21% | -1% | -5% | -14%
CCOc1ccc(C2=Cc3cc(OC)c(OC)cc3C(=C(Cl)Cl)O2)cc1 | -10% | 18µM* | 8% | ? | ?
Cc1cccc(NC(=O)CSc2nc(-c3ccco3)nc3cc(=O)[nH]n23)c1 | nt | -12% | nt | -9% | -3%
COc1cc(/C=C(\C#N)C(N)=O)ccc1OCc1c(C)no[n+]1[O-] | 11% | -9% | -21% | -7% | -9%
O=C(Nc1ccccc1)/C(=C/c1ccccc1)c1ccccc1 | 13% | -21% | 28µM* | 20µM* | ?
CCCC(=O)C1=C(c2ccc(C)c(C)c2)N(C(=O)CCC)n2c(CC)nnc2S1 | nt | ? | nt | -9% | -18%
O=C(CNc1cccc2ccccc12)N/N=C/c1cccc(Oc2ccccc2)c1 | -4% | ? | 28µM* | ? | 7.9µM*[quencher]
CN1C(=O)c2cccc(NCCCN3C(=O)c4ccccc4C3=O)c2C1=O | 8% | 17% | 0% | -7% | -5%
Cc1sc(-c2ccncc2)nc1OC(=O)c1cc(Cl)cc(Cl)c1 | 6% | 28µM* | -2% | -12% | -15%
COc1ccccc1Nc1nc(-c2cccs2)cs1 | 54% | 14µM* | -17% | 1% | ?
O=[N+]([O-])c1ccc(Nc2nc3ccccc3s2)cc1 | -2%[14.2 µM] | nt | nt | nt | nt
SMILES | GoLoco inh red | Tau ThT inhib | JMJD2E inh | Tau FP inhib | Tau fluor counter
Oc1ccc(Nc2nc(-c3cccs3)cs2)cc1 | 11% | ? | 4% | 2% | 11µM*[quencher]
O=C(Nc1cc(Sc2ccccn2)cc([N+](=O)[O-])c1)c1cccc(F)c1 | 14% | 4% | -7% | 4% | 7%
COc1cccc(Nc2ccccc2C(=O)O)c1 | 8% | -8% | 6% | -5% | -3%
Cc1cc(C)n(-c2nc(C)c(C)c(=O)n2CC(=O)Nc2ccc(Cl)c(Cl)c2)n1 | nt | 1% | nt | ? | -16%
Oc1ccc(CN2CCN(Cc3ccccc3)CC2)c2cccnc12 | -14% | -6% | -3% | -2% | -8%
O=C(CN1c2ccccc2Sc2ccccc21)NNC(=O)Nc1cccc(Cl)c1 | 2% | -4% | -7% | ? | 8.9µM*[quencher]
CCc1ccc2ncc3c(-c4ccc(C)cc4)nn(CC(=O)Nc4ccc(C)cc4)c3c2c1 | nt | 2% | nt | -10% | 1%
CC1(C)CNc2cc(N)ccc2S1 | 4% | 16µM* | ? | ? | 14µM*[quencher]
C/C(=N\Nc1ccc([N+](=O)[O-])cc1)c1ccc(C#N)cc1 | 1% | ? | -5% | -1% | ?
S=c1[nH]c(-c2ccccc2)cn1/N=C/c1ccncc1 | -6% | 11µM* | ? | -9% | ?
Cc1ccn2c(=O)c(C(=O)NCCc3ccccc3)c(O)nc2c1 | nt | -13% | nt | -3% | 2%
CCN1c2ccccc2N(C)C1(C)c1ccccc1 (stereo not drawn) | 8.9µM* | 4.5µM* | ? | 16µM* | ?
COc1ccccc1N1CCN(S(=O)(=O)c2c(C)sc3ncn(CC(=O)Nc4ccc(C(C)C)cc4)c(=O)c23)CC1 | nt | -2% | nt | 0% | -28%
Oc1ccc(N=Cc2ccc(O)c(O)c2)cc1 | 16µM* | 3.2µM* | 0.63µM* | 8.9µM* | ?
Clc1cccc(N/N=C(\Cc2nc3ccccc3[nH]2)c2ccccc2)c1 | 2% | ? | -17% | ? | 7.1µM*[quencher]
Cc1ccc(Nc2nc(-c3ccncc3)cs2)cc1 | 10% | ? | 10% | -1% | -28%
COc1cc(-c2coc3cc(OC)c(OC)c(OC)c3c2=O)cc(OC)c1OC | 3% | -5% | 2% | 1% | -2%
CCN(CC)c1ccc2cc(C(=O)Nc3ccccn3)c(=O)oc2c1 | -3% | ? | 4.5µM* | 0% | 2%
Cc1c(C(=O)N2CCC(C)CC2)c(S(=O)(=O)N2CCN(c3ccc(Cl)cc3)CC2)c(C)n1C | nt | -10% | nt | 8% | -8%
Cc1ccccc1NC(=O)Nc1ccc2nc(N3CCN(C)CC3)cc(C)c2c1 | nt | ? | nt | ? | 14µM*[quencher]
O=C1NC2=C(C(=O)c3ccccc32)C(c2ccccc2)N1 (stereo not drawn) | -2% | 22µM* | -4% | ? | -22%
Cc1cccc(CSc2nc3c(c(-c4cccs4)c2C#N)CN(C)CC3)c1 | 8% | 16µM* | -15% | -4% | 25µM*[quencher]
Cc1cccc(OCCCCn2c(C3CC(=O)N(c4ccccc4Cl)C3)nc3ccccc32)c1 (stereo not drawn) | nt | ? | nt | 2% | -14%
CCOc1ccc(-c2nonc2NC(=O)c2oc3ccc(F)cc3c2C)cc1 | nt | 7% | nt | -11% | -14%
Cc1ccc(S(=O)(=O)Cc2nc(-c3ccc(C(=O)NCc4ccccc4)cc3)oc2C)cc1 | nt | -13% | nt | ? | -20%
CC[n+]1c(C)sc2c(C)cc(C)cc21 | 2.5µM* | ? | -14% | ? | -19%

Screening results (PubChem BioAssay)
